According to PubChem BioAssay (NCATS):
Values joined by “and” are separate entries in the source; they are usually repeats but may differ in a detail not shown here. Equal entries are not always repeated. Records with an inconclusive call do not appear. A call without a number means that no potency is given here. Unmarked numbers belong to inactive results. Active and inactive are the calls of the source. The call rests on the fitted dose curve; in most records, active means well fitted inhibition curve with a large enough effect; inconclusive means small, poorly fitted or top-dose-only effect; inactive means flat fitted curve, though single readings scatter.

Experiments:
PC15 = experiment: qHTS profiling for inhibitors of Plasmodium falciparum proliferation (AID 504749); conditions: P. falciparum in erythrocytes, SYBR Green DNA, 72 h; series mostly up to 28.7 µM
Summary of the method: (§1)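 Infected RBCs, 0.3% parasitemia/2.5% Hct final; cpd 72 h, 37 C, 5% CO2; lysis buffer with saponin/triton/SYBR Green I, o/n RT dark; FI 485/535; norm. to artemisinin (0.29 uM) and DMSO.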

PC26 = experiment: as above; conditions: P. falciparum in erythrocytes, SYBR Green DNA, 72 h; series mostly up to 28.7 µM
Summary of the method: as §1

PC49 = experiment: as above; conditions: P. falciparum in erythrocytes, SYBR Green DNA, 72 h; series mostly up to 28.7 µM
Summary of the method: as §1

SC27B = experiment: as above; conditions: P. falciparum in erythrocytes, SYBR Green DNA, 72 h; series mostly up to 28.7 µM
Summary of the method: as §1

TAB109 = experiment: as above; conditions: P. falciparum in erythrocytes, SYBR Green DNA, 72 h; series mostly up to 28.7 µM
Summary of the method: as §1

TAB113 = experiment: as above; conditions: P. falciparum in erythrocytes, SYBR Green DNA, 72 h; series mostly up to 28.7 µM
Summary of the method: as §1

TAB165 = experiment: as above; conditions: P. falciparum in erythrocytes, SYBR Green DNA, 72 h; series mostly up to 28.7 µM
Summary of the method: as §1

HEK293 = experiment: Cytotoxic Profiling of Annotated Libraries Using Quantitative High-Throughput Screening (AID 1296008); conditions: Five cell lines viability, CellTiter-Glo ATP luminescence, 48-72 h; max response: stronger effect = lower value
Summary of the method: (§2)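 Cytotoxicity was measured as CellTiter-Glo ATP luminescence, read after 10 min at room temperature. Compound treatment of the cells lasted 48 or 72 hr at 37 degrees Celsius in a qHTS format.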

HaCat [1] = experiment: as above; conditions: Five cell lines viability, CellTiter-Glo ATP luminescence, 48-72 h; max response: stronger effect = lower value
Summary of the method: as §2

KB-3-1 = experiment: as above; conditions: Five cell lines viability, CellTiter-Glo ATP luminescence, 48-72 h; max response: stronger effect = lower value
Summary of the method: as §2

NIH3T3 = experiment: as above; conditions: Five cell lines viability, CellTiter-Glo ATP luminescence, 48-72 h; max response: stronger effect = lower value
Summary of the method: as §2

HACAT [2] = experiment: qHTS assay to identify novel small-molecules to repurpose for Merkel cell carcinoma treatment (AID 1296009); conditions: MCC and control cell lines, CellTiter-Glo viability, 72 h; at 44.8 µM (top of the series) unless noted
Summary of the method: (§3)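 72 hr, 37 degree celsius; NPC 8-pt / MIPE 11-pt dose response; compound pinned in DMSO; CellTiter-Glo, 10 min RT, luminescence; normalized to no-cell and DMSO controls.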

MCC-13 = experiment: as above; conditions: MCC and control cell lines, CellTiter-Glo viability, 72 h; series mostly up to 46 µM
Summary of the method: as §3

MCC-26 = experiment: as above; conditions: MCC and control cell lines, CellTiter-Glo viability, 72 h; series mostly up to 46 µM
Summary of the method: as §3

W2 = experiment: qHTS profiling for inhibitors of Plasmodium falciparum proliferation (AID 504749); conditions: P. falciparum in erythrocytes, SYBR Green DNA, 72 h; series mostly up to 28.7 µM
Summary of the method: as §1

HEK293T = experiment: qHTS assay to identify novel small-molecules to repurpose for Merkel cell carcinoma treatment (AID 1296009); conditions: MCC and control cell lines, CellTiter-Glo viability, 72 h; at 44.8 µM (top of the series)
Summary of the method: as §3

MKL-1 = experiment: as above; conditions: MCC and control cell lines, CellTiter-Glo viability, 72 h; series mostly up to 46 µM
Summary of the method: as §3

MKL-2 = experiment: as above; conditions: MCC and control cell lines, CellTiter-Glo viability, 72 h; series mostly up to 46 µM
Summary of the method: as §3

CRL-7250 [3] = experiment: Cytotoxic Profiling of Annotated Libraries Using Quantitative High-Throughput Screening (AID 1296008); conditions: Five cell lines viability, CellTiter-Glo ATP luminescence, 48-72 h; max response: stronger effect = lower value
Summary of the method: as §2

CRL-7250 [4] = experiment: qHTS assay to identify novel small-molecules to repurpose for Merkel cell carcinoma treatment (AID 1296009); conditions: MCC and control cell lines, CellTiter-Glo viability, 72 h; series mostly up to 44.8 µM
Summary of the method: as §3
Further: nearly all actives have a fitted effect of over 60% in size.
Potency means the concentration at half of the fitted maximal effect.

Which Potency (PC15) does the source give for `C[C@]12C/C(=C/O)C(=O)C[C@@H]1CC[C@@H]1[C@@H]2CC[C@@]2(C)[C@H]1CC[C@]2(C)O` here?
Its Potency is “inactive”.

What about the Potency (PC26) of the same compound?
The Potency was “inactive”.

What about the Potency (PC49) of the same compound?
Its Potency is “inactive”.

What about the Potency (SC27B) of the same compound?
Its Potency is “inactive”.

What about the Potency (TAB109) of the same compound?
The Potency was “inactive”.

What about the Potency (TAB113) of the same compound?
The Potency was “inactive”.

What about the Potency (TAB165) of the same compound?
The Potency was “inactive”.

And the max response (HEK293)?
The max response was -8.16%.

And the outcome (HaCat [1])?
The outcome was “inactive”.

What about the max response (KB-3-1) of the same compound?
Its max response is -12.7%.

What about the max response (NIH3T3) of the same compound?
The max response was 1.95%.

And the outcome (HACAT [2])?
Its outcome is “inactive”.

And the Potency (MCC-13)?
Its Potency is “inactive”.

What about the Potency (MCC-26) of the same compound?
The Potency was “inactive”.

Which results are given for `COc1ccccc1N1CCNCC1`?
Potency (PC15): inactive; Potency (PC26): inactive; Potency (PC49): inactive; Potency (SC27B): inactive; Potency (TAB109): inactive; Potency (TAB113): inactive; Potency (TAB165): inactive; Potency (W2): inactive; outcome (HEK293): inactive; outcome (HaCat [1]): inactive; max response (KB-3-1): -11%; max response (NIH3T3): -4.83%; outcome (HACAT [2]): inactive; outcome (HEK293T): inactive; Potency (MCC-13): inactive; Potency (MCC-26): inactive; Potency (MKL-1): inactive; Potency (MKL-2): inactive

With `c1ccc(C2CC2)c(OCC2=NCCN2)c1` as the compound, how does the Potency (PC15) read?
The Potency was “inactive”.

And the Potency (PC26)?
The Potency was “inactive”.

What about the Potency (PC49) of the same compound?
Its Potency is “inactive”.

And the Potency (SC27B)?
The Potency was “inactive”.

And the Potency (TAB109)?
Its Potency is “inactive”.

What about the Potency (TAB113) of the same compound?
Its Potency is “inactive”.

What about the Potency (TAB165) of the same compound?
Its Potency is “inactive”.

And the Potency (W2)?
Its Potency is 13.5 µM (active).

And the max response (HEK293)?
The max response was -2.25%.

What about the outcome (HaCat [1]) of the same compound?
The outcome was “inactive”.

And the max response (KB-3-1)?
The max response was 1.77%.

And the max response (NIH3T3)?
The max response was -5.7%.

What about the outcome (HACAT [2]) of the same compound?
Its outcome is “inactive”.

And the Potency (MCC-13)?
The Potency was “inactive”.

What about the Potency (MCC-26) of the same compound?
The Potency was “inactive”.

What about the Potency (MKL-1) of the same compound?
Its Potency is “inactive”.

And the Potency (MKL-2)?
The Potency was “inactive”.

How did the Potency (PC15) turn out when `CCC1(C2=NCCN2)Cc2ccccc2O1` (stereo not given) was run?
The Potency was “inactive”.

What about the Potency (PC26) of the same compound?
The Potency was “inactive”.

And the Potency (PC49)?
Its Potency is “inactive”.

And the Potency (TAB165)?
The Potency was 11.2 µM (active).

And the Potency (W2)?
The Potency was 3.79 µM (active).

And the max response (CRL-7250 [3])?
Its max response is -2.42%.

And the max response (HEK293)?
The max response was 2.14%.

What about the max response (NIH3T3) of the same compound?
The max response was -1.86%.

What about the Potency (MCC-13) of the same compound?
Its Potency is “inactive”.

And the Potency (MCC-26)?
The Potency was “inactive”.

What about the Potency (MKL-1) of the same compound?
Its Potency is “inactive”.

And the Potency (MKL-2)?
The Potency was “inactive”.

Which Potency (HEK293) does the source give for `COc1ccc2c(c1OC)CN1CCc3cc4c(cc3C1C2)OCO4` (stereo not given) here?
Its Potency is 9.44 µM (active) and 935 nM (active).

And the max response (HaCat [1])?
The max response was 1.37%.

And the outcome (HaCat [1])?
The outcome was “inactive”.

And the max response (KB-3-1)?
Its max response is -7.53% and -10%.

And the max response (NIH3T3)?
The max response was -8.93%.

What about the outcome (HACAT [2]) of the same compound?
Its outcome is “inactive”.

And the Potency (MCC-13)?
Its Potency is “inactive”.

What about the Potency (MCC-26) of the same compound?
The Potency was “inactive”.

What about the Potency (MKL-1) of the same compound?
The Potency was 11.9 µM (active).

What about the Potency (MKL-2) of the same compound?
The Potency was 20.9 µM (active).

How did the outcome (CRL-7250 [4]) turn out when `CC(CN(C)C)CN1c2ccccc2CCc2ccccc21` (stereo not given) was run?
Its outcome is “inactive”.

With `CC1(C)S[C@@H]2[C@H](NC(=O)Cc3ccccc3)C(=O)N2[C@H]1C(=O)O` (tested in a mixture with another compound) as the compound, how does the outcome (CRL-7250 [4]) read?
The outcome was “inactive”.

`Cc1ccc(S(=O)(=O)N[C@@H](CCCCN)C(=O)CCl)cc1` was tested. Which Potency (PC15) did it give?
The Potency was “inactive”.

What about the Potency (PC26) of the same compound?
The Potency was “inactive”.

And the Potency (TAB109)?
The Potency was 11.2 µM (active).

What about the max response (CRL-7250 [3]) of the same compound?
Its max response is 3.77%.

What about the outcome (HaCat [1]) of the same compound?
Its outcome is “inactive”.

What about the max response (KB-3-1) of the same compound?
Its max response is 32.5%.

And the outcome (NIH3T3)?
Its outcome is “inactive”.

What about the outcome (HACAT [2]) of the same compound?
Its outcome is “inactive”.

What about the Potency (MCC-13) of the same compound?
Its Potency is “inactive”.

What about the Potency (MCC-26) of the same compound?
The Potency was “inactive”.

What about the Potency (MKL-1) of the same compound?
The Potency was “inactive”.

And the Potency (MKL-2)?
Its Potency is “inactive”.
